Potency and outcome data for 26 compounds are collected here from PubChem BioAssay (NCATS).

A number with no mark means an inactive call. Results filed as inconclusive are left out. Where a call stands in place of a potency, no number is given. Activity calls are given as the source filed them. Unless noted, the call rests on the fitted dose curve; in most records, active means well fitted curve in either direction with a large enough effect (not every such curve was filed as active); inconclusive means small, poorly fitted or top-dose-only effect, or another doubt; inactive means flat fitted curve, though single readings scatter.

Glucocorticoid receptor (Homo sapiens), sequence (P04150 whole entry, looked up, the tested form may be a part): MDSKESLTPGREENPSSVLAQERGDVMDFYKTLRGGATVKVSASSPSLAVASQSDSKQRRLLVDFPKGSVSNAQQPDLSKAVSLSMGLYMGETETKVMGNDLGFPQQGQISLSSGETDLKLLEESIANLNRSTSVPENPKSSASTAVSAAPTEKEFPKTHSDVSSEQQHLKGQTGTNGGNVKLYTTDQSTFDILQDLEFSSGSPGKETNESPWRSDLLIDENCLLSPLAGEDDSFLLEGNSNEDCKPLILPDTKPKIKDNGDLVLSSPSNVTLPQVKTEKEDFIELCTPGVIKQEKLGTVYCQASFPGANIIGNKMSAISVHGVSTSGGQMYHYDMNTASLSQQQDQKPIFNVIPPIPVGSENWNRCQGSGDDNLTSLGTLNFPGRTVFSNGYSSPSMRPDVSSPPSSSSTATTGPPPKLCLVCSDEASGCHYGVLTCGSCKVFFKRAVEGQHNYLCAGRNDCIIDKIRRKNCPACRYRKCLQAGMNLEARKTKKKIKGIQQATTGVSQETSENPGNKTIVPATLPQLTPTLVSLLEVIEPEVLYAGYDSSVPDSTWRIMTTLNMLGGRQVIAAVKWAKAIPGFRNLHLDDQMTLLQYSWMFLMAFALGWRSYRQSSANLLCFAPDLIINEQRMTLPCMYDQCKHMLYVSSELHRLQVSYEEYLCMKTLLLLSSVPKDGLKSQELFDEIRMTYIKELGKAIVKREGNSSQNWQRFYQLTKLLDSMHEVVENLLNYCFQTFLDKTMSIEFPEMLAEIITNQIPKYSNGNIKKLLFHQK

The first test concerns the target Glucocorticoid receptor (Homo sapiens) (UniProt P04150). Put plainly: GR-EFC Redistribution (AID 451; calls by dose curve; further: potency means the concentration at half of the fitted maximal effect). The conditions noted are these: CHO-K1 GR-EFC translocation, beta-gal luminescence, 2 h. In outline: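 Translocation of GR-ED fusion to nuclear EA restores b-gal, read by luminescence after 1 h room-temperature detection. Engineered CHO-K1 biosensor cells, 1,000/well, exposed 2 h at 37 C to titrations up to 46 uM final.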
With `CNCCNS(=O)(=O)c1cccc2cnccc12`, the Potency was over 46 µM. For the compound `CCN(c1nc(N)c(C(=O)N=C(N)N)nc1Cl)C(C)C`, the Potency was over 46 µM.

Regarding `CCCc1c(OCCCOc2ccc(OCC(=O)O)cc2)ccc(C(C)=O)c1O`, the Potency was over 46 µM.

With `O=C1Nc2ccc(I)cc2/C1=C/c1cc(Br)c(O)c(Br)c1`, the Potency is over 46 µM. As to `O=C(O)C1=CC(=C(c2ccc(O)c(C(=O)O)c2)c2ccc(O)c(C(=O)O)c2)C=CC1=O`, the Potency was over 46 µM. The same measure, in the same setting: the value for `CCCCOC(=O)NS(=O)(=O)c1sc(CC(C)C)cc1-c1ccc(Cn2c(CC)nc3c(C)cc(C)nc32)cc1` was over 46 µM; that for `Cn1c(=O)c2[nH]c(C3CCCC3)nc2n(C)c1=O` was over 46 µM.

The target of another test is Mitogen-activated protein kinase 10 (Mus musculus) (UniProt Q61831). Put plainly: JNK3 AlphaScreen Assay (AID 530).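 Further: kinase came from lysate of stimulated human HepG2 cells; signal reports phosphorylation of biotinylated GST-cJun 1-79 at Ser73 with 10 µM ATP.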 As to conditions: JNK3 lysate, c-Jun phosphorylation; series mostly up to 57.1 µM. In outline: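 qHTS titrations with 15 min compound pre-incubation before adding ATP (10 uM final). Read-out: AlphaScreen of Ser73-phosphorylated biotin-GST-cJun using HepG2 lysate JNK3 activated by IL-1β and TNFα.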
On to `CN(C)S(=O)(=O)c1ccc2c(c1)/C(=C/c1cc3c([nH]1)CCCC3)C(=O)N2`, for which the outcome was inactive. Consider `COc1cc2c(CCNC(C)=O)c[nH]c2cc1O`, for which the compound was classed as inactive. Still for that read-out and setting: the value for `N=C(N)c1ccccc1` was “inactive”; that for `Cn1c(=O)[nH]c2ncn(C)c2c1=O` was “inactive”; that for `O=C(O)c1cccnc1C(=O)O` was “inactive”. For `COc1ccccc1N1CCN(CCN(C(=O)c2ccc(F)cc2)c2ccccn2)CC1`, the compound was classed as inactive. For the compound `Nc1ccc(N2C(=O)c3ccccc3C2=O)c(Cl)c1`, the outcome was inactive.

As to `CC[C@@H]1Cc2cc(O)ccc2C2=C1c1ccc(O)cc1C[C@H]2CC`, the compound was called inactive. With `CC(C)Cn1c(=O)n(C)c(=O)c2[nH]cnc21`, the outcome was inactive. On to `CCCc1c(-c2ccc(O)cc2)nn(-c2ccc(O)cc2)c1-c1ccc(O)cc1`, for which the result was inactive. The same measure, in the same setting: under `Cn1cc(C(=O)OCC2CCN(CCNS(C)(=O)=O)CC2)c2ccccc21` stands “inactive”; under `N=C(N)c1ccc(N)cc1`, “inactive”; under `CCCCCCCCCCCCCCSCC(=O)O`, “inactive”. As for `Fc1ccc(CN(C2=NCCN2)c2c(Cl)cccc2Cl)cc1`, the compound was classed as inactive. Regarding `CCC(=O)N1CCN(C(=O)c2ccccc2)CC1`, the result was inactive. `O=c1onc2cnc3ccccc3n12`: the outcome was inactive.

With `O=C(O)c1ccccc1Nc1cccc(OCc2ccc3ccccc3n2)c1`, the compound was classed as inactive.

With `CCc1ccc2c(-c3cccc(Cl)c3)nc(=O)n(CC)c2n1`, the compound was classed as inactive.

For `NC1(C(=O)O)CCCCC1`, the compound was called inactive. For `CCN(c1nc(N)c(C(=O)N=C(N)N)nc1Cl)C(C)C`, the compound was called inactive. Consider `CCCc1c(OCCCOc2ccc(OCC(=O)O)cc2)ccc(C(C)=O)c1O`, for which the compound was called inactive.
